Bioassay records (PubChem)
A selection: hits, their analogues and other compounds. The true share with any hit is near 2.9%.
EBV LMP1 NFkB – inhibitors of Epstein-Barr LMP1-induced NF-kappaB reporter | LMP1-induced NF-kappaB luciferase reporter cells, luminescence | inhibition, % at 12.5 µM | 0.69% of 350,000 active | AID 504558; in the data active = inhibition above about 41%;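 note: 0% = neutral control wells and 100% = reference inhibitor control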
Shn3 inh set2 – reduces Shn3 3'UTR luciferase signal in osteoblasts; Clone20 osteoblast Shn3 3'UTR firefly luciferase, 24 h; inhibition, % at 12.5 µM; 0.52% of 360,000 active;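 active = mean inhibition of at least 75% with every replicate also reaching 75%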;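 note: 0% = median of neutral control wells and 100% = pilot-screen positive control compound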
MITF TRPM1 inh – reduces MITF-dependent TRPM1 promoter luciferase signal; 0.83% of 330,000 active; inhibition, % at 12.5 µM; SK-MEL-5 TRPM1 promoter luciferase, 24 h; AID 488899;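 active = mean inhibition across replicates of 60% or more, whatever share of single replicates reaches that level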
Peg3 prom inh – reduces Peg3 promoter-driven luciferase expression in HeLa; AID 588405; 1.7% of 360,000 active; inhibition, % at 20 µM; HeLa PEG-Prom luciferase reporter, luminescence, overnight;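 active = inhibition of at least 50% at 20 µM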
CF NFkB block – blocks PAF-induced NF-kB reporter in cystic fibrosis cells; KKLEB NF-kB-GFP reporter, GFP fluorescence overnight; 0.86% of 360,000 active; inhibition, % at 5 µM;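 active = at least 50% inhibition at 5 µM, scaled per plate between neutral and stimulator controls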;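 note: PAF is a Pseudomonas aeruginosa culture filtrate used as stimulus; plate controls were PAF-stimulated DMSO wells for no effect and unstimulated DMSO wells for full effect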
KKLEB cytotox – reduces viability of KKLEB cystic fibrosis airway cells; KKLEB CF airway cells viability, ATPlite luminescence, overnight; active compounds read low; cells stimulated with P. aeruginosa culture filtrate; activity change (cytotoxicity), % at 5 µM; 0.36% of 360,000 active;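 active = corrected activity change at or below -50% at 5 µM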
CF NFkB inh conf – CF NF-kB inhibition confirmation, single concentration; shares compounds with CF NFkB block; 64% of 1,300 active; KKLEB CF airway cells, PAF-induced NF-kB-GFP fluorescence, overnight; inhibition, % at 5 µM; AID 602472; in the data active = inhibition above about 40%;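 note: stimulus PAF is a Pseudomonas aeruginosa filtrate and not platelet activating factor; plate controls were DMSO wells with stimulus for no effect and unstimulated DMSO wells for full effect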
Starred values were filed as active, the others as inactive; / = no result given; ! = not active in a repeat.

SMILES	EBV LMP1 NFkB	Shn3 inh set2	MITF TRPM1 inh	Peg3 prom inh	CF NFkB block	KKLEB cytotox	CF NFkB inh conf
CC1(C(=O)O)CCCN1C(=O)c1cccc2ccccc12 (centres undefined)	/	-19.4	/	0.2	7.9	-0.9	/
Nc1c(Cl)cc(C(=O)NC2CC2)cc1Cl	4.2	15.6	13.8	10.9	15.7	14.6	/
CCCCN(C(=O)COC(=O)c1sccc1C)c1c(N)n(CCC)c(=O)[nH]c1=O	-4.4	-43.9	/	6.9	14.6	-11.4	/
COc1ccc(-c2oc3ncn(CCN4CCOCC4)c(=N)c3c2-c2ccc(OC)cc2)cc1	2.3	18.7	-5.5	38.6	14.2	-24.5	/
O=C(/C=C/c1ccccc1Cl)c1ccc(O)cc1	2.7	-9.2	-12.3	-70.9	59.2*	-9.8	-37.9
O=C(Nc1ccc(Cl)c(Cl)c1)Nc1ccon1	12.2	-6.7	1.4	-42.1	53.7*	-11.9	40.4*
COc1ccc(-c2cnc3c(NC=O)cc(-c4ccc(C(=O)N5CCOCC5)cc4)cn23)cc1OC	/	-2.1	/	34.8	57.2*	-34.6	62.8*
O=C1c2ccccc2C(c2nc3ccccc3[nH]2)N1c1ccccn1 (centres undefined)	/	0.5	/	1.3	-3.3	2.9	/
Fc1ccccc1-c1csc(=Nc2cccnc2)n1CCCn1ccnc1	1.8	51.9	-10.4	-67.3	65.9*	-13.3	70.8*
CC(=O)c1c2c3c(c(Br)ccc3n(C)c1=O)C(=O)c1ccccc1-2	0.2	5.1	-3.2	-3.2	-23.2	-11.4	/
CCOc1ccc(-c2cc(C(=O)NCCCn3ccnc3)c3ccccc3n2)cc1	-8.1	-15.9	-57.1	-56.6	6.7	5.2	/
Cc1[nH]c(C)c2c(=O)n(Cc3ccc(Cl)cc3)ncc12	-5.4	3.5	-8.1	7.7	-2.4	-4.0	/
COc1cccc(CNc2nc(NC(C)C)nc3ccsc23)c1	/	32.6	/	5.6	2.4	-4.5	/
CN(C)CCOC1(Cc2ccc(F)cc2)CCC(C(C)(C)C)CC1 (centres undefined)	10.4	10.0	37.3	8.3	9.4	15.2	/
COc1ccc(-c2cn[nH]c2-c2ccc(OCc3ccccc3F)cc2O)cc1OC	16.6	37.9	11.9	45.5	59.5*	-22.3	60.5*
NC(Cc1ccc(C(F)(F)F)cc1)c1csc(Nc2ncccn2)n1 (centres undefined)	/	24.9	/	7.5	10.1	-15.0	/
CCc1cccc2c(N=O)c(O)[nH]c12	-11.3	9.2	10.4	-6.3	12.5	0.7	/
COc1ccc(CNC(=O)C(C)OC(=O)c2cccc(N(C)C)c2)cc1 (centres undefined)	0.9	-13.1	7.3	13.3	-26.4	12.7	/
CSc1ccc(NC(=O)C2(C)CCN2C(=O)Cc2ccc(C(C)(C)C)cc2)cc1 (centres undefined)	/	-2.5	/	-3.9	6.6	-11.1	/
C/C(=N/NC(=O)c1cccs1)c1ccc(NC(=O)COc2ccc(Cl)cc2)cc1	-7.0	-16.3	15.6	29.4	59.0*	-41.1	77.8*
C=C1C(=O)[C@]23C[C@H]1CC[C@H]2[C@]1(C)[C@@H](OC(C)=O)CC[C@@](C)(C(=O)O)[C@H]1C[C@@H]3OC(C)=O	/	33.4	/	33.4	62.4*	0.6	16.7
CN(C)CCCN(C(=O)CCOc1ccccc1)c1nc2ccc(F)cc2s1	24.1	-15.6	8.6	71.8*	91.2*	-35.1	69.4*
CCc1nc2ccc(C(=O)NCc3ccc4c(c3)OCO4)cn2c1N(C)Cc1ccc(OC)cc1	/	-13.4	/	38.2	14.5	-12.0	/
COC(CN(C(=O)CCl)C(C(=O)NC1CCCCC1)c1ccc(Cl)cc1)OC (centres undefined)	-2.8	-10.4	-2.6	16.0	7.6	-0.9	/
N#CC1(NC(=O)Cn2ncc(Cl)c(Cl)c2=O)CCCCC1	-42.6	23.9	48.7	93.5*	80.7*	2.7	13.9
SMILES	EBV LMP1 NFkB	Shn3 inh set2	MITF TRPM1 inh	Peg3 prom inh	CF NFkB block	KKLEB cytotox	CF NFkB inh conf
COc1ccccc1Cc1c(-c2ccc(F)cc2)nc2c(C)cc(Br)cn12	/	-6.4	/	31.9	60.2*	4.1	15.6
Cn1c(SC2=CS(=O)(=O)c3ccccc32)nc2ccccc21	-60.6	46.2	65.1*	98.8*	91.3*	-26.6	97.8*
COc1ccc(Cc2c(-c3ccco3)nc3c(C)cc(Br)cn23)c(C)c1	/	6.5	/	-8.8	-8.2	-1.0	/
Oc1[nH]c2ccccc2c1N=Nc1ccccc1Cl	-36.7	-52.4	-14.3	-105.8	-18.3	-9.0	/
Fc1ccccc1-c1csc(=Nc2cccnc2)n1CC1CCCO1 (centres undefined)	-3.0	-34.6	4.6	-4.0	-19.3	10.8	/
COc1ccc(-c2cn[nH]c2C)cc1	4.0	1.4	-4.5	-1.8	53.2*	-17.8	10.7
CC(C)(C)c1ccc(CSc2ccc(S(=O)(=O)N3CCOCC3)cn2)cc1	8.4	4.5	-3.3	4.1	-2.4	7.7	/
CN(Cc1ccccc1)c1ncnc(N)c1[N+](=O)[O-]	7.9	16.6	-25.1	-4.8	66.8*	-8.8	60.9*
COc1ccc(-c2cc(NC=O)c3ncc(-c4cccc(C(C)=O)c4)n3c2)cc1	/	9.0	/	27.8	-0.6	-1.7	/
C=C1C(=O)OC2C=C(CO)CCC=C(CO)CC(OC(=O)C(C)C)C12 (centres undefined)	9.1	-22.6	30.5	63.5*	87.3*	-15.4	45.0*
Cc1ccc(S(=O)(=O)N2[C@@H](c3ccc(C(C)(C)C)cc3)C(C(=O)O)=CC[C@H]2c2ccc(C(C)C)cc2)cc1	4.2	17.6	9.0	20.8	62.3*	12.0	53.0*
COC(=O)C1(C)CCCC2(C)c3cc(OC)ccc3C(=O)C(Br)C12 (centres undefined)	-0.4	-9.5	/	16.2	26.5	-0.6	/
CC(C)C[C@@H]1NC(=O)[C@H](Cc2ccccc2)N(C)C(=O)[C@H](C)NC(=O)c2ccccc2NC(=O)[C@H](Cc2ccc(O)cc2)N(C)C1=O	1.5	44.9	17.6	51.9*	82.1*	-23.6	94.2*
CCn1c(Oc2ccccc2F)nc2c1c(=O)n(C)c(=O)n2C	13.5	-5.5	-17.8	-2.4	56.1*	-3.9	83.1*
C[C@@H]1CN([C@H](C)CO)C(=O)CCCn2cc(nn2)CO[C@H]1CN(C)C(=O)Nc1ccc2c(c1)OCO2	-7.9	-0.5	/	-6.6	-5.2	-0.5	/
Cc1cc2ccccn2c1C(=O)c1ccc(NN)c([N+](=O)[O-])c1	1.7	9.2	32.4	30.6	55.8*	-8.0	10.4
CC1=C(C(=O)N(C(C)C)C(C)C)CC(CC(=O)NC(c2ccccc2)c2ccccc2)C(=O)N1Cc1ccc(C(C)(C)C)cc1 (centres undefined)	/	1.3	/	29.7	-6.1	-5.2	/
O=C(CCCN1C(=O)/C(=C/c2ccccc2OC(F)F)SC1=S)Nc1cccnc1	22.7	-16.4	-0.4	47.7	27.0	6.9	/
NNC(=S)Nc1ccc(Cl)cc1	-1.4	21.3	10.9	6.2	0.7	0.3	/
COc1cccc(-c2ccc3ncnc(NCc4ccc5c(c4)OCO5)c3c2)c1	21.7	-2.5	-6.5	-25.2	79.7*	-5.7	81.4*
